# Data from the supplement of paper PMC8728848.
# This excerpt belongs to a sample that is enriched for the strongest signals.
# B1: Nc3LysM-2 (protein)
# chain: AHVLQARQSVSCDFATAANTGDTCASFAAAWGITEAAFAKLNPGVSCPGNLIAGSEYCVIGTVSTGAPTTTKAATTSTTPPTTTTTTKATTLSTSTTSVSPTGPSPQMPSITSTCNKFYQVQSGDGCWSIEQAQGVSASDFMAWNKAVDAQCDNLWLGYYVCVGVKGGSSPPPTTTTKPASSSAPTPQMPNTVSNCKKFHKVVSGDGCWAIEQAAGISASDFAKWNPYVDAACDNLWLGYYVCIGV
# Tests used:
# Experiment in all cases: glycan array binding signal (z-score within array); higher = stronger binding
# Settings in all cases: glycan notation: IUPAC condensed, linker removed
# [1] = molecular target: Fuc(a1-2)Gal(b1-3)GalNAc(a1-3)[Fuc(a1-2)]Gal(b1-4)GlcNAc
# Summary of the method: (§1)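 Glycan array binding is given as a within-array Z-score, which can be read as non-binding when negative. The arrays, 3228 of them, came from the Consortium for Functional Glycomics database and were retained only where the protein sequence was available. Z-scores were averaged across arrays of the same protein sequence at different concentrations or buffers and across linkers.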
# [2] = molecular target: Fuc(a1-2)Gal(b1-3)GlcNAc
# Summary of the method: as §1
# [3] = molecular target: Fuc(a1-2)Gal(b1-3)GlcNAc(b1-2)Man(a1-3)[Fuc(a1-2)Gal(b1-3)GlcNAc(b1-2)Man(a1-6)]Man(b1-4)GlcNAc(b1-4)GlcNAc
# Summary of the method: as §1
# [4] = molecular target: Fuc(a1-2)Gal(b1-3)GlcNAc(b1-3)[Gal(b1-4)GlcNAc(b1-6)]Gal(b1-4)Glc
# Summary of the method: as §1
# [5] = molecular target: Fuc(a1-2)Gal(b1-3)GlcNAc6S
# Summary of the method: as §1
# [6] = molecular target: Fuc(a1-2)Gal(b1-4)GlcNAc(b1-2)Man(a1-3)[Fuc(a1-2)Gal(b1-4)GlcNAc(b1-2)Man(a1-6)]Man(b1-4)GlcNAc(b1-4)GlcNAc
# Summary of the method: as §1
# [7] = molecular target: Fuc(a1-2)[Gal(a1-3)]Gal(b1-3)GlcNAc(b1-3)GalNAc
# Summary of the method: as §1
# [8] = molecular target: Fuc(a1-2)[Gal(a1-3)]Gal(b1-4)GlcNAc(b1-2)Man(a1-3)[Fuc(a1-2)[Gal(a1-3)]Gal(b1-4)GlcNAc(b1-2)Man(a1-6)]Man(b1-4)GlcNAc(b1-4)GlcNAc
# Summary of the method: as §1
# [9] = molecular target: Fuc(a1-2)[GalNAc(a1-3)]Gal(b1-4)GlcNAc(b1-6)GalNAc
# Summary of the method: as §1
# [10] = molecular target: Fuc(a1-3)[Gal(b1-4)]GlcNAc
# Summary of the method: as §1
# [11] = molecular target: Gal(a1-3)Gal(b1-4)GlcNAc(b1-2)Man
# Summary of the method: as §1
# [12] = molecular target: Gal(a1-4)Gal(b1-3)GlcNAc(b1-2)Man(a1-3)[Gal(a1-4)Gal(b1-3)GlcNAc(b1-2)Man(a1-6)]Man(b1-4)GlcNAc(b1-4)GlcNAc
# Summary of the method: as §1
# [13] = molecular target: Gal(a1-4)GlcNAc
# Summary of the method: as §1
# [14] = molecular target: Gal(b1-3)Gal(b1-4)GlcNAc
# Summary of the method: as §1
# [15] = molecular target: Gal(b1-3)GlcNAc(b1-3)Gal(b1-4)GlcNAc(b1-2)[Gal(b1-3)GlcNAc(b1-3)Gal(b1-4)GlcNAc(b1-6)]Man(a1-6)[Gal(b1-3)GlcNAc(b1-3)Gal(b1-4)GlcNAc(b1-2)Man(a1-3)]Man(b1-4)GlcNAc(b1-4)[Fuc(a1-6)]GlcNAc
# Summary of the method: as §1
# [16] = molecular target: Gal(b1-3)[Fuc(a1-4)]GlcNAc(b1-2)Man(a1-3)[Gal(b1-3)[Fuc(a1-4)]GlcNAc(b1-2)Man(a1-6)]Man(b1-4)GlcNAc(b1-4)[Fuc(a1-6)]GlcNAc
# Summary of the method: as §1
# [17] = molecular target: Gal(b1-4)Glc
# Summary of the method: as §1
# [18] = molecular target: Gal(b1-4)GlcNAc(b1-3)Gal(b1-3)GalNAc
# Summary of the method: as §1
# [19] = molecular target: Gal(b1-4)GlcNAc(b1-3)Gal(b1-3)GlcNAc
# Summary of the method: as §1
# [20] = molecular target: Gal(b1-4)GlcNAc(b1-3)Gal(b1-4)GlcNAc(b1-3)Gal(b1-4)GlcNAc(b1-2)Man(a1-3)[Gal(b1-4)GlcNAc(b1-3)Gal(b1-4)GlcNAc(b1-3)Gal(b1-4)GlcNAc(b1-2)Man(a1-6)]Man(b1-4)GlcNAc(b1-4)[Fuc(a1-6)]GlcNAc
# Summary of the method: as §1
# [21] = molecular target: Gal(b1-4)GlcNAc(b1-3)Gal(b1-4)GlcNAc(b1-3)Gal(b1-4)GlcNAc(b1-2)[Gal(b1-4)GlcNAc(b1-3)Gal(b1-4)GlcNAc(b1-3)Gal(b1-4)GlcNAc(b1-6)]Man(a1-6)[Gal(b1-4)GlcNAc(b1-3)Gal(b1-4)GlcNAc(b1-3)Gal(b1-4)GlcNAc(b1-2)Man(a1-3)]Man(b1-4)GlcNAc(b1-4)[Fuc(a1-6)]GlcNAc
# Summary of the method: as §1
# [22] = molecular target: Gal(b1-4)GlcNAc(b1-3)Gal(b1-4)GlcNAc(b1-3)Gal(b1-4)GlcNAc(b1-3)Gal(b1-4)GlcNAc(b1-3)Gal(b1-4)GlcNAc(b1-2)[Gal(b1-4)GlcNAc(b1-3)Gal(b1-4)GlcNAc(b1-3)Gal(b1-4)GlcNAc(b1-3)Gal(b1-4)GlcNAc(b1-3)Gal(b1-4)GlcNAc(b1-6)]Man(a1-6)[Gal(b1-4)GlcNAc(b1-3)Gal(b1-4)GlcNAc(b1-3)Gal(b1-4)GlcNAc(b1-3)Gal(b1-4)GlcNAc(b1-3)Gal(b1-4)GlcNAc(b1-2)Man(a1-3)]Man(b1-4)GlcNAc(b1-4)[Fuc(a1-6)]GlcNAc
# Summary of the method: as §1
# [23] = molecular target: Gal4S(b1-4)GlcNAc
# Summary of the method: as §1
# [24] = molecular target: Gal6P(b1-4)GlcNAc
# Summary of the method: as §1
# [25] = molecular target: Gal6S(b1-3)GlcNAc6S
# Summary of the method: as §1
# [26] = molecular target: GalNAc(b1-6)GalNAc
# Summary of the method: as §1
# [27] = molecular target: GalNAc6S(b1-4)GlcNAc
# Summary of the method: as §1
binder,measurement,setting,value
B1,glycan array binding signal (z-score),[1],-0.746
same,glycan array binding signal (z-score),[2],0.966
same,glycan array binding signal (z-score),[3],-0.335
same,glycan array binding signal (z-score),[4],0.735
same,glycan array binding signal (z-score),[5],-1.29
same,glycan array binding signal (z-score),[6],2.21
same,glycan array binding signal (z-score),[7],-0.745
same,glycan array binding signal (z-score),[8],2.78
same,glycan array binding signal (z-score),[9],-1.2
same,glycan array binding signal (z-score),[10],-0.073
same,glycan array binding signal (z-score),[11],-0.456
same,glycan array binding signal (z-score),[12],-0.185
same,glycan array binding signal (z-score),[13],0.991
same,glycan array binding signal (z-score),[14],-0.043
same,glycan array binding signal (z-score),[15],2.73
same,glycan array binding signal (z-score),[16],0.856
same,glycan array binding signal (z-score),[17],-0.252
same,glycan array binding signal (z-score),[18],-1.18
same,glycan array binding signal (z-score),[19],0.13
same,glycan array binding signal (z-score),[20],2.69
same,glycan array binding signal (z-score),[21],5.8
same,glycan array binding signal (z-score),[22],2.29
same,glycan array binding signal (z-score),[23],-1.15
same,glycan array binding signal (z-score),[24],-0.044
same,glycan array binding signal (z-score),[25],-1.34
same,glycan array binding signal (z-score),[26],0.877
same,glycan array binding signal (z-score),[27],0.893
